Out of some 5,500 compounds screened, about 2,000 (36%) were called active. About 18% were inconclusive and are not listed. No stated cut-off is given here; in the data, active means normalized growth mostly below about 0.91 (no sharp cut-off); inconclusive means no clear call, values can overlap the other calls; inactive means mostly above about 0.92. The list shows a part of the results.
Experiment: chemical genetic growth profiling, strain panel (AID 1159580);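 further: tested at 20 µM; growth read once vehicle control cultures reached saturation at 30 °C; 1 = growth at the plate median or of vehicle wells; lower values mean less growth of the strain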
Conditions: growth OD

Measured: normalized growth

CC(=O)N[C@@H](CCC(=O)O)C(=O)O
inactive: S. cerevisiae deletion strains, locus YJR075W, strain HOC1, active compounds read low 1 | S. cerevisiae deletion strains, locus YKL009W, strain mrt4, active compounds read low 1.06 | S. cerevisiae deletion strains, locus YKL068W, active compounds read low 0.995 | S. cerevisiae deletion strains, locus YKL085W, strain MDH1 (second series), active compounds read low 1.01 | S. cerevisiae deletion strains, locus YKL085W, strain MDH1, active compounds read low 1.01 | S. cerevisiae deletion strains, locus YKL160W, strain elf1, active compounds read low 1.04 | S. cerevisiae deletion strains, locus YKL190W, strain CNB1, active compounds read low 1.01 | S. cerevisiae deletion strains, locus YKR001C, strain vps1, active compounds read low 1.01 | S. cerevisiae deletion strains, locus YKR026C, strain gcn3, active compounds read low 1.01 | S. cerevisiae deletion strains, locus YKR091W, strain srl3, active compounds read low 1.02 | S. cerevisiae deletion strains, locus YLL001W, strain dnm1, active compounds read low 0.996 | S. cerevisiae deletion strains, locus YLL026W, active compounds read low 1.01 | S. cerevisiae deletion strains, locus YLL041C, strain sdh2, active compounds read low 1.03 | S. cerevisiae deletion strains, locus YLR027C, strain aat2, active compounds read low 1.02 | S. cerevisiae deletion strains, locus YLR039C, strain RIC1, active compounds read low 1.02 | S. cerevisiae deletion strains, locus YLR058C, strain SHM2, active compounds read low 0.999 | S. cerevisiae deletion strains, locus YLR102C, strain apc9, active compounds read low 1.01 | S. cerevisiae deletion strains, locus YLR113W, strain HOG1, active compounds read low 0.999 | S. cerevisiae deletion strains, locus YLR221C, strain rsa3, active compounds read low 1 | S. cerevisiae deletion strains, locus YLR258W, strain gsy2, active compounds read low 1.03 | S. cerevisiae deletion strains, locus YLR262C, strain YPT6 (second series), active compounds read low 1.03 | S. cerevisiae deletion strains, locus YLR262C, strain YPT6, active compounds read low 0.998 | S. cerevisiae deletion strains, locus YLR268W, strain sec22, active compounds read low 1.06 | S. cerevisiae deletion strains, locus YLR320W, strain mms22, active compounds read low 1.01 | S. cerevisiae deletion strains, locus YLR330W, strain CHS5, active compounds read low 1.01 | S. cerevisiae deletion strains, locus YLR342W, strain FKS1 (second series), active compounds read low 1.05 | S. cerevisiae deletion strains, locus YLR342W, strain FKS1, active compounds read low 1.01 | S. cerevisiae deletion strains, locus YLR357W, strain rsc2, active compounds read low 0.997 | S. cerevisiae deletion strains, locus YLR370C, strain arc18, active compounds read low 1.02 | S. cerevisiae deletion strains, locus YLR371W, strain rom2, active compounds read low 1 | S. cerevisiae deletion strains, locus YLR384C, strain iki3, active compounds read low 1.01 | S. cerevisiae deletion strains, locus YLR418C, strain cdc73, active compounds read low 1.01 | S. cerevisiae deletion strains, locus YML016C, strain PPZ1, active compounds read low 1 | S. cerevisiae deletion strains, locus YML032C, strain rad52, active compounds read low 1.03 | S. cerevisiae deletion strains, locus YML120C, strain ndi1, active compounds read low 1.01 | S. cerevisiae deletion strains, locus YML124C, strain tub3, active compounds read low 1.01 | S. cerevisiae deletion strains, locus YMR058W, strain fet3, active compounds read low 1.02 | S. cerevisiae deletion strains, locus YMR078C, strain ctf18, active compounds read low 1.01 | S. cerevisiae deletion strains, locus YMR125W, strain sto1, active compounds read low 1.01 | S. cerevisiae deletion strains, locus YMR129W, active compounds read low 1.01 | S. cerevisiae deletion strains, locus YMR205C, strain PFK2, active compounds read low 1.01 | S. cerevisiae deletion strains, locus YMR223W, strain ubp8, active compounds read low 1 | S. cerevisiae deletion strains, locus YMR231W, strain pep5, active compounds read low 1.02 | S. cerevisiae deletion strains, locus YMR263W, strain SAP30, active compounds read low 1.01 | S. cerevisiae deletion strains, locus YMR307W, strain GAS1, active compounds read low 1.04 | S. cerevisiae deletion strains, locus YNL067W, strain RPL9B, active compounds read low 1.01 | S. cerevisiae deletion strains, locus YNL071W, strain lat1, active compounds read low 1.02 | S. cerevisiae deletion strains, locus YNL153C, strain GIM3, active compounds read low 1.01 | S. cerevisiae deletion strains, locus YNL183C, strain NPR1, active compounds read low 0.907 | S. cerevisiae deletion strains, locus YNL209W, strain ssb2, active compounds read low 1.03 | S. cerevisiae deletion strains, locus YNL233W, strain BNI4, active compounds read low 1.01 | S. cerevisiae deletion strains, locus YNL248C, strain rpa49, active compounds read low 1.02 | S. cerevisiae deletion strains, locus YNL250W, strain rad50, active compounds read low 1 | S. cerevisiae deletion strains, locus YNL271C, strain bni1, active compounds read low 1.02 | S. cerevisiae deletion strains, locus YNL298W, strain CLA4, active compounds read low 1.01 | S. cerevisiae deletion strains, locus YNL307C, strain MCK1, active compounds read low 1.02 | S. cerevisiae deletion strains, locus YNL322C, strain KRE1 (second series), active compounds read low 1.01 | S. cerevisiae deletion strains, locus YNR049C, strain mso1, active compounds read low 1.02 | S. cerevisiae deletion strains, locus YNR052C, strain pop2, active compounds read low 1.02 | S. cerevisiae deletion strains, locus YOL006C, strain TOP1, active compounds read low 1.06 | S. cerevisiae deletion strains, locus YOL012C, strain htz1 0.888 | S. cerevisiae deletion strains, locus YOL147C, strain pex11, active compounds read low 1.01 | S. cerevisiae deletion strains, locus YOR001W, strain rrp6, active compounds read low 0.988 | S. cerevisiae deletion strains, locus YOR061W, strain CKA2, active compounds read low 1.01 | S. cerevisiae deletion strains, locus YOR069W, strain VPS5, active compounds read low 1.01 | S. cerevisiae deletion strains, locus YOR070C, strain gyp1, active compounds read low 1.03 | S. cerevisiae deletion strains, locus YOR080W, strain dia2, active compounds read low 1.04 | S. cerevisiae deletion strains, locus YOR083W, strain WHI5, active compounds read low 1.03 | S. cerevisiae deletion strains, locus YOR106W, strain vam3, active compounds read low 1.03 | S. cerevisiae deletion strains, locus YOR136W, strain idh2, active compounds read low 0.993 | S. cerevisiae deletion strains, locus YOR144C, strain elg1, active compounds read low 1.01 | S. cerevisiae deletion strains, locus YOR184W, strain ser1, active compounds read low 1.02 | S. cerevisiae deletion strains, locus YOR231W, strain MKK1, active compounds read low 0.973 | S. cerevisiae deletion strains, locus YOR265W, strain rbl2, active compounds read low 1.01 | S. cerevisiae deletion strains, locus YOR270C, strain vph1, active compounds read low 1.11 | S. cerevisiae deletion strains, locus YOR290C, strain snf2, active compounds read low 1.05 | S. cerevisiae deletion strains, locus YOR316C, strain cot1, active compounds read low 1 | S. cerevisiae deletion strains, locus YPL051W, strain arl3, active compounds read low 1.03 | S. cerevisiae deletion strains, locus YPL055C, strain LGE1, active compounds read low 0.977 | S. cerevisiae deletion strains, locus YPL078C, strain atp4, active compounds read low 1.03 | S. cerevisiae deletion strains, locus YPL106C, strain sse1, active compounds read low 1.02 | S. cerevisiae deletion strains, locus YPL240C, strain hsp82, active compounds read low 1.03 | S. cerevisiae deletion strains, locus YPL256C, strain CLN2, active compounds read low 0.956 | S. cerevisiae deletion strains, locus YPR119W, strain clb2, active compounds read low 1 | S. cerevisiae deletion strains, locus YPR141C, strain kar3, active compounds read low 1.01 | S. cerevisiae deletion strains, locus YPR163C, strain tif3, active compounds read low 1.01 | S. cerevisiae deletion strains, locus YPR167C, strain met16, active compounds read low 1 | S. cerevisiae deletion strains, strain wtn01, active compounds read low 1.02 | S. cerevisiae strains, strain wild type, active compounds read low 1.01

From PubChem BioAssay AID1159580 (chemical genetic matrix, 2015)
